Source: PubChem
Shown are actives, neighbours in structure and some others; about 2.8% of the full set was active somewhere.
KCNH2 WT inh = KCNH2 (human, wildtype) channel inhibition; Q12809; U2OS, BacMam KCNH2, thallium flux FluxOr; active compounds read low; activity change, % at 1.84 µM; 340,000 compounds, 0.37% hits;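 active = maximum activity change below -70%; inconclusive = maximum activity change between -70% and -50%; inactive = maximum activity change above -50%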
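U2OS cells transduced with wild-type KCNH2 virus are loaded with FluxOr dye for 45 min, and thallium flux is measured in kinetic reads before and after stimulation buffer. Rate constants are normalized to DMSO controls.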
HEK293 tox = cytotoxicity counter-screen for GLP-1 receptor inverse agonists; Potency, µM (titrated, usually from 38.3 µM), most hits filed as inhibitors; AID 624418; 410,000 compounds, 0.13% hits; HEK293 cAMP-luciferase reporter cells, luminescence, 24 h;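 note: loss of luciferase light is scored as toxicity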
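Compound-treated cells are incubated 24 hr at 37 deg C under 5% CO2 after a 12 hour attachment period, then luciferase detection reagent is added and luminescence is measured following 12 min at room temperature; lowered signal indicates toxicity.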
GLP1R ag = agonists of human GLP-1 receptor; P43220; HEK293 GLP-1R CRE-luciferase, luminescence, 4-6 h; cells express a hypersensitive GLP-1R form; Potency, µM (titrated, usually from 45.6 µM), actives largely listed as activators; 380,000 compounds, 0.007% hits
GLS inhibitor = glutaminase GLS (human) inhibition; AID 624170; 410,000 compounds, 0.21% hits; GLS enzymatic activity, qHTS titration; Potency, µM (titrated, usually from 45.5 µM), most hits filed as inhibitors
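Compounds were pin-transferred onto hKGA, after which L-glutamine (1 mM solution) and a detection mix of glutamate oxidase, HRP and Amplex Red were added. Initial and 30 min RT fluorescence reads were collected.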
KCNH2 3.1 inh = KCNH2 3.1 (human) potassium channel inhibition; 340,000 compounds, 0.95% hits; activity change, % (tested at about 1.8 µM); U2OS KCNH2 3.1, thallium flux FluxOr; active compounds read low;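 active = maximum activity change below -70%; inconclusive = maximum activity change from -70% to -50%; inactive = maximum activity change above -50%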;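 note: thallium influx rate constant from kinetic fluorescence after stimulation buffer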
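Thallium flux read-out: FluxOr dye with Red40 quencher in HBSS/HEPES, 45 min at RT. Rate constants from kinetic reads were normalized to positive and negative DMSO controls. Cells: U2OS virally expressing the 3.1 isoform.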
GLP1R inv ag = inverse agonists of human GLP-1 receptor. P43220. HEK293 GLP-1R CRE-luciferase, luminescence, 24 h; GLP-1R form is constitutively active. Potency, µM (titrated, usually from 38.3 µM), hits mostly inhibitors. 410,000 compounds, 1.6% hits. AID 624417; note: nearly all actives have a fitted effect of over 55% in size
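Using stably transfected HEK293 (constitutively active GLP-1R, cAMP-luciferase reporter), compounds were incubated 24 hr and luciferase measured by luminescence.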
Each line names hits and unclear results; the compound was inactive in the other large screens. Unless noted, calls come from the whole dose curve; as a rule, active = well fitted curve in the direction sought with a large enough effect; inconclusive = small, poorly fitted or top-dose-only effect, or another doubt; inactive = no such curve, though single readings can be large; an effect the other way counts as inactive or inconclusive.

Cc1ccccc1C(=O)N(C)c1ccccc1C(=O)NCc1ccccc1	none
COc1ccc(C)cc1NS(=O)(=O)c1ccc(NC(=O)CN(c2cc([N+](=O)[O-])ccc2C)S(C)(=O)=O)cc1	GLP1R inv ag 1.8µM
CC(c1ccccc1)N1CCC(CNC(=S)Nc2cccc(Cl)c2)C1 (centres undefined)	HEK293 tox inconclusive, GLP1R inv ag 3.16µM
Cn1c(C(O)c2ccc(Cl)cc2)nc(Cl)c1Cl (centres undefined)	GLP1R inv ag 11µM
CN1CCN(c2ccc(NC(=O)COc3ccc4ccccc4c3)cc2)CC1	GLP1R inv ag 7.1µM
N#CC(c1cccc([N+](=O)[O-])c1)C(CC(=O)c1ccccc1)c1ccccc1 (centres undefined)	GLP1R inv ag inconclusive
Cc1ccc(NC(=O)C2(NC(=O)c3cccc(N4C(=O)CSC4c4ccccc4)c3)CCCCC2)cc1 (centres undefined)	GLP1R inv ag 6.3µM
O=C(Nc1ccc(Br)cc1)c1cccc(S(=O)(=O)Nc2ccccn2)c1	KCNH2 WT inh -190.8 (no result: KCNH2 3.1 inh)
COc1ccc(OCc2cccc(C(=O)NN)c2)cc1	GLP1R inv ag inconclusive
Cc1cc(-c2ccccc2)nc(=O)[nH]1	KCNH2 WT inh -167, KCNH2 3.1 inh -192
CCc1cccc(NC(=O)CCc2nc3cccnc3n2Cc2ccc(OC)cc2)c1	none (no result: KCNH2 WT inh, GLP1R ag, KCNH2 3.1 inh)
CCOc1ccc(NC(=O)NCCN2CCN(c3ccccc3F)CC2)cc1	none
COc1ccc(/C=C/c2c([N+](=O)[O-])c(=O)n(C)c(=O)n2C)cc1OC	KCNH2 3.1 inh -75
CCN1CCC[C@@H]1CNC(=O)c1cc(S(=O)(=O)CC)ccc1OC	none (no result: KCNH2 WT inh, HEK293 tox, KCNH2 3.1 inh, GLP1R inv ag)
CCc1ccc(N2C=C(C(=O)OC)C(c3cccc4ccccc34)C(C#N)=C2N)cc1 (centres undefined)	GLP1R inv ag 1µM (no result: KCNH2 WT inh, GLP1R ag, GLS inhibitor, KCNH2 3.1 inh)
COc1ccc(/C=C/c2cc(C(=O)O)c3ccccc3n2)cc1	GLP1R inv ag inconclusive
Cc1c(C(=O)N2CCN(CCc3ccccn3)CC2)oc2ccc(Cl)cc12	KCNH2 3.1 inh -103
Fc1cccc(-n2ncc3c2ncn2nc(Cc4ccccc4)nc32)c1	none (no result: KCNH2 WT inh, GLP1R ag, KCNH2 3.1 inh)
CCn1nc(C(=O)OC(C(=O)c2c[nH]c3ccccc23)c2ccccc2)c2ccccc2c1=O (centres undefined)	KCNH2 3.1 inh -76
CCCCN(CCCC)c1ncnc2c1cnn2-c1cccc(C)c1	GLP1R inv ag inconclusive (no result: KCNH2 WT inh, GLP1R ag, KCNH2 3.1 inh)
COc1cc(NC(=O)CN2CCCCCC2)cc(OC)c1	none
CCCSc1ccc2nc(-c3ccccc3)cn2c1	GLP1R inv ag 2.51µM
Cc1ccc(-c2nc(P(=O)(c3ccccc3)c3ccccc3)c(N3CCOCC3)o2)cc1	GLP1R inv ag 10µM
O=C(c1nc(SCc2ccc([N+](=O)[O-])cc2)n2ccccc12)C(F)(F)F	KCNH2 3.1 inh -71.1
CC(=O)Nc1ccc(NC(=O)c2sc3nc4n(c(=O)c3c2C)CCCCC4)cc1	none (no result: KCNH2 WT inh)
COCCN(C(=O)COC(=O)C(c1ccccc1)c1ccccc1)c1c(N)n(Cc2ccccc2)c(=O)[nH]c1=O	none
Cc1ccc(NC(=S)Nc2cccc3cnccc23)c(C)c1	none
COc1ccc(NC(=O)CN(C)S(=O)(=O)c2ccc3c(c2)CCCN3C(C)=O)cc1Cl	none (no result: KCNH2 WT inh, GLP1R ag, KCNH2 3.1 inh)
Nc1ccc2ncccc2c1	KCNH2 3.1 inh -117.8
CCc1ccc(CNC(=O)Cn2nc(-c3ccc(Cl)cc3)ccc2=O)cc1	GLP1R inv ag inconclusive (no result: KCNH2 WT inh, KCNH2 3.1 inh)
OC(CN1CCN(C(c2ccccc2)c2ccccc2)CC1)c1ccc(Br)cc1 (centres undefined)	KCNH2 WT inh -103, KCNH2 3.1 inh -104
CCC1Oc2ccc(C)cc2N(CC(=O)N(Cc2ccc(C)o2)C2CCCC2)C1=O (centres undefined)	GLP1R inv ag 4.47µM
COCCOCC(=O)Nc1ccc(S(=O)(=O)Nc2cc(C)nc(C)n2)cc1	KCNH2 WT inh -108
O=C1c2cc(Br)ccc2OC2C=CC=CC12 (centres undefined)	none
OC(COc1ccc2c(c1)OCO2)CN1CCN(c2ccccc2)CC1 (centres undefined)	GLP1R inv ag 8.91µM
CCCCc1cc2c(=O)c(C(=O)OC)c[nH]c2cc1OCc1ccccc1	none (no result: KCNH2 WT inh, HEK293 tox, KCNH2 3.1 inh, GLP1R inv ag)
COc1cc(CNCCc2c[nH]c3ccccc23)ccc1OCc1ccccc1F	KCNH2 3.1 inh -79, GLP1R inv ag 7.9µM
CC1CCN(c2nnc(-c3cccs3)c3ccccc23)CC1	KCNH2 3.1 inh -85.0, GLP1R inv ag inconclusive
O=C(Nc1cccc(NC(=O)c2ccc(-c3ccc(Br)cc3)o2)c1)c1ccccc1	KCNH2 3.1 inh -94, GLP1R inv ag inconclusive
COc1cccc(CN(C(=O)c2oc3ccc(Br)cc3c2C)C2CCS(=O)(=O)C2)c1 (centres undefined)	GLP1R inv ag inconclusive (no result: KCNH2 WT inh, GLP1R ag, KCNH2 3.1 inh)
COc1cc(CNC2CCCC2)cc(Cl)c1OCc1ccccc1F	HEK293 tox inconclusive, GLP1R inv ag 3.5µM
C=CCN(c1ccccc1)S(=O)(=O)c1cccc(C(=O)NC2CCN(Cc3ccccc3)CC2)c1	HEK293 tox inconclusive, GLP1R inv ag 13µM
COC(=O)c1cc(O)cc(OC)c1Oc1cc(C)cc(O)c1C(=O)O	GLS inhibitor 11µM, GLP1R inv ag 8.9µM
COc1cc(/C=C(\C#N)C(=O)N2CCOCC2)ccc1OCc1ccccc1	none
Cn1c(N)c(C(=O)COC(=O)c2ccccc2C(=O)c2ccc(Cl)cc2)c(=O)n(C)c1=O	GLP1R inv ag 11µM
CCOc1ccc(NC(=O)C2CCN(c3nc4ccccc4[nH]3)CC2)cc1	none (no result: KCNH2 WT inh, GLP1R ag, KCNH2 3.1 inh)
Cc1cc(O)c(/C=N/Nc2cccc(Cl)c2)c(=O)o1	GLP1R inv ag 2.82µM
N/C(=N\OC(=O)c1cc([N+](=O)[O-])ccc1Cl)c1ccccn1	none
Cc1ccc2nc(-c3ccc(Cl)c(NC(=O)COc4cccc(C)c4C)c3)oc2c1	none (no result: KCNH2 WT inh, GLP1R ag, KCNH2 3.1 inh)
O=C(NC1CCCCCCC1)c1ccc(Br)o1	KCNH2 3.1 inh -199, GLP1R inv ag inconclusive
Cc1c(C(=O)N(Cc2ccccc2Cl)C2CCS(=O)(=O)C2)oc2ccccc12 (centres undefined)	GLP1R inv ag 10µM
CCC(Oc1ccccc1)C(=O)Nc1ccc(OCc2cc(=O)n3ccc(C)cc3n2)cc1 (centres undefined)	none (no result: KCNH2 WT inh, GLP1R ag, KCNH2 3.1 inh)
Cc1ccc(-c2nnc(Nc3cccc(C(F)(F)F)c3)c3ccccc23)cc1S(=O)(=O)N1CCOCC1	GLP1R inv ag inconclusive (no result: KCNH2 WT inh, GLP1R ag, KCNH2 3.1 inh)
CCOc1ccc(NC(=O)CN2CCN(CC(=O)Nc3ccc(F)cc3)CC2)cc1	KCNH2 WT inh -92, KCNH2 3.1 inh -89
Cc1c(NC(=O)Nc2cccc(Cl)c2)c(=O)n(-c2ccccc2)n1C	none
CC1CC(C)CN(C(=O)CNC(=O)c2sc3ccccc3c2Cl)C1 (centres undefined)	GLP1R inv ag 3.2µM
COc1ccc(N2Cc3cccc(C(=O)N4CCN(C(=O)c5ccco5)CC4)c3C2=O)cc1	GLS inhibitor 18µM
O=C(C=Cc1cccc(O)c1)c1ccccc1O	GLP1R inv ag inconclusive
N#CC1(NC(=O)COC(=O)c2nccnc2N)CCCCC1	KCNH2 WT inh -202
CC(C)c1ccc(C2Sc3ccccc3NC3=C2C(=O)c2ccccc23)cc1 (centres undefined)	GLP1R inv ag 8.9µM (no result: KCNH2 WT inh, GLP1R ag, KCNH2 3.1 inh)
Cc1ccc2oc(C(=O)N(Cc3ccccc3)C3CCS(=O)(=O)C3)c(C)c2c1 (centres undefined)	GLP1R inv ag inconclusive
